# Experimental data published in PubChem BioAssay (NCATS).
# Results filed as inconclusive are left out. Where a call stands in place of a potency, no number is given. A number with no mark means an inactive call. Calls of active or inactive are those of the source. Calls come from the whole dose curve; as a rule, active = well fitted inhibition curve with a large enough effect; inconclusive = small, poorly fitted or top-dose-only effect; inactive = flat fitted curve, though single readings scatter. *1 amine or outer side, *2 acyl side, *3 side chain or, on linkers, in order; H or OH if unused. Where a SMILES comes first, the peptide text is derived from it. Side-chain parts run from the residue outwards. [ ]: non-standard residue; d: D form. The star is where a group is joined. Ethylenediamine = C(CN[*:2])N[*:1]; Hyp = O=C(O)[C@@H]1C[C@@H](O)CN1; Phg = N[C@H](C(=O)O)c1ccccc1; CO = O=C([*:1])[*:2]; Bn = c1ccc(C*)cc1
# How the values were obtained:
# [1] = biological target: Glutathione peroxidase 1 (Homo sapiens) (UniProt P07203); test: Primary qHTS Assay for Inhibitors of Recombinant Selenoprotein Glutathione Peroxidase 1 (GPX1) (AID 1845191)
# Chain of Glutathione peroxidase 1 (Homo sapiens) (P07203 whole entry, looked up): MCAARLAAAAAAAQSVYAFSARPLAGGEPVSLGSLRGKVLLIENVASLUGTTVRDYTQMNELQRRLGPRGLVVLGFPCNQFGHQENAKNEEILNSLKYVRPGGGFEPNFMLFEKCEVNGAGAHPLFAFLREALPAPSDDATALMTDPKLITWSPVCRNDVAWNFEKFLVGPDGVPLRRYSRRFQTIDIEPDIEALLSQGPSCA
# How it was run: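 GR-coupled readout: NADPH consumption tracked by fluorescence, ex 340/em 450 nm, at t=0 and after 15 min at RT. Final mix 10 nM GPX1, 1 mM GSH, 0.5 mM CHP, 0.5 mM NADPH, 100 nM GR, 0.01% BSA, following 30 min enzyme–compound preincubation.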
# [2] = biological target: Phospholipid hydroperoxide glutathione peroxidase GPX4 (Homo sapiens) (UniProt P36969); test: Primary qHTS Assay for Inhibitors of Recombinant Selenoprotein Glutathione Peroxidase 4 (GPX4) (AID 1845192); note: potency is the fitted concentration of half-maximal effect; for activity change, negative = inhibition: series mostly up to about 50 µM
# Chain of Phospholipid hydroperoxide glutathione peroxidase GPX4 (Homo sapiens) (P36969 whole entry, looked up): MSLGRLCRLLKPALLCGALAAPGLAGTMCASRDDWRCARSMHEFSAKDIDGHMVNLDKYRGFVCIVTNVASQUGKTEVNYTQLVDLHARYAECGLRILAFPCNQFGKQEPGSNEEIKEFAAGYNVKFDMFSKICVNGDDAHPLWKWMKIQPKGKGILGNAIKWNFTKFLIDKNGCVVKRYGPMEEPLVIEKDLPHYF
# How it was run: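 Steps: GPX4 plus compound, 30 min RT; add GR/GSH/NADPH master mix; start with cumene hydroperoxide; read 340/450 nm fluorescence at 0 and 15 min. Finals were 200 nM GPX4, 1 mM GSH, 0.5 mM CHP, 0.5 mM NADPH, 100 nM GR.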
# Note: nearly all actives have a fitted effect of over 65% in size.
Structure (SMILES),Potency [1],Potency [2],outcome [1],"activity change, negative = inhibition [2]"
CCCC(=O)O[C@]1(C(=O)COC(C)=O)CC[C@H]2C3C[C@H](F)C4=CC(=O)C=C[C@]4(C)[C@@]3(F)[C@@H](O)C[C@@]21C (stereo not given in full),inactive,inactive,–,–
CN[C@H]1C(=O)N[C@@H]2Cc3ccc(cc3)Oc3cc4cc(c3O[C@@H]3O[C@H](C(=O)O)[C@@H](O)[C@H](O)[C@H]3NC(=O)CCCCCCCCC(C)C)Oc3ccc(cc3Cl)[C@@H](O)[C@@H]3NC(=O)[C@H](NC(=O)[C@@H]4NC(=O)[C@@H](NC2=O)c2cc(cc(O)c2Cl)Oc2cc1ccc2O)c1ccc(O)c(c1)-c1c(O[C@H]2O[C@H](CO)[C@@H](O)[C@H](O)[C@@H]2O)cc(O)cc1[C@@H](C(=O)NCCCN(C)C)NC3=O,inactive,inactive,–,–
C[N+](C)(C)CCOP(=O)([O-])OP(=O)(O)OC[C@H]1OC(n2ccc(N)nc2=O)[C@H](O)[C@@H]1O (stereo not given in full),–,–,inactive [at 0.4 µM],0.205% [at 0.409 µM]
OC[C@H]1OC(O)C[C@@H](O)[C@@H]1O (stereo not given in full),inactive,inactive,–,–
C=C1/C(=C/C=C2\CCC[C@]3(C)[C@@H]([C@H](C)CCCC(O)(C(F)(F)F)C(F)(F)F)CC[C@@H]23)C[C@@H](O)C[C@@H]1O,inactive,14.1 µM (active),–,–
O=C(OC1C(OC(=O)c2cccnc2)C(OC(=O)c2cccnc2)C(OC(=O)c2cccnc2)C(OC(=O)c2cccnc2)C1OC(=O)c1cccnc1)c1cccnc1 (stereo not given),inactive,inactive,–,–
CCCCCCCCCCCCCCCC(=O)OCC=C(C)C=CC=C(C)C=CC1=C(C)CCCC1(C)C,inactive,inactive,–,–
CCCCCCCC(=O)N[C@H](CN1CCCC1)[C@H](O)c1ccc2c(c1)OCCO2,inactive,inactive,–,–
CCCN1C[C@@H](NS(=O)(=O)N(CC)CC)C[C@@H]2Cc3c(O)cccc3C[C@H]21,inactive,inactive,–,–
CCC(=O)OCC(=O)[C@]1(OC(=O)CC)[C@H](C)C[C@H]2[C@H]3[C@H]([C@@H](O)C[C@@]21C)[C@@]1(C)C=CC(=O)C=C1C[C@H]3Cl,inactive,inactive,–,–
O[C@@H]1[C@@H](O)[C@@H](O)OC[C@@H]1O,inactive,inactive,–,–
NCCCC(N)C(=O)O (stereo not given),inactive,inactive,–,–
COc1cc2c(cc1OC)[C@H]1C[C@@H](OC(=O)[C@@H](N)C(C)C)[C@H](CC(C)C)CN1CC2,inactive,inactive,–,–
C=Cc1c(C)c2cc3nc(c(CC(=O)N[C@@H](CC(=O)O)C(=O)O)c4nc(cc5[nH]c(cc1[nH]2)c(C)c5CC)C(C)=C4C(=O)O)[C@@H](CCC(=O)O)[C@@H]3C,inactive,inactive,–,–
NCCCC[C@@H]1NC(=O)[C@@H](Cc2c[nH]c3ccccc23)NC(=O)[C@H](c2ccccc2)NC(=O)[C@@H]2C[C@@H](OC(=O)NCCN)CN2C(=O)[C@H](Cc2ccccc2)NC(=O)[C@H](Cc2ccc(OCc3ccccc3)cc2)NC1=O (cyclo([Hyp]([CO-Ethylenediamine])[Phg][dW]KY(Bn)F)),inactive,inactive,–,–
CC[C@H](C)[C@@H]([C@@H](CC(=O)N1CCC[C@H]1[C@H](OC)[C@@H](C)C(=O)NCCc1ccccc1)OC)N(C)C(=O)[C@@H](NC(=O)[C@H](C(C)C)N(C)C)C(C)C,inactive,inactive,–,–
Cc1cc(O)ccc1C(C)(C)C,inactive,inactive,–,–
C=CCN1CC[C@]23c4c5ccc(O)c4O[C@H]2[C@@H](OCCOCCOCCOCCOCCOCCOCCOC)CC[C@@]3(O)[C@H]1C5,inactive,inactive,–,–

Structure (SMILES),Potency [1],Potency [2],outcome [1],"activity change, negative = inhibition [2]"
O=C(O)C(O)[C@H](O)[C@H](O)[C@H](O)[C@H](O)CO (stereo not given in full),inactive,inactive,–,–
CN(CC(O)CO)C(=O)c1c(I)c(NC(=O)C(CO)CO)c(I)c(C(=O)N(C)CC(O)CO)c1I (stereo not given),inactive,inactive,–,–
CC(C)OC(=O)CCC/C=C\C[C@@H]1[C@@H](CC[C@@H](O)CCc2ccccc2)[C@H](O)C[C@@H]1O,–,–,inactive [at 9.52 µM],4.91% [at 9.73 µM]
CC[C@H]1[C@@H](O)[C@@H]2[C@H](CC[C@]3(C)[C@@H]([C@H](C)CCC(=O)O)CC[C@@H]23)[C@@]2(C)CC[C@@H](O)C[C@@H]12,inactive,11.2 µM (active),–,–
CCOc1cc(C(CS(C)(=O)=O)N2C(=O)c3cccc(NC(C)=O)c3C2=O)ccc1OC (stereo not given),inactive,inactive,–,–
CO[C@H]1C[C@H](O[C@@H]2[C@H](C)O[C@H](O[C@@H]3/C(C)=C/C[C@@H]4C[C@@H](C[C@]5(C=C[C@H](C)[C@@H](C6CCCCC6)O5)O4)OC(=O)[C@@H]4C=C(C)C(O)[C@H]5OC/C(=C\C=C\[C@@H]3C)[C@]54O)C[C@@H]2OC)O[C@@H](C)[C@@H]1O (stereo not given in full),inactive,inactive,–,–
Cc1cc2nc3c(=O)[nH]c(=O)nc-3n(C[C@H](O)[C@H](O)[C@H](O)COP(=O)(O)OP(=O)(O)OC[C@H]3O[C@@H](n4cnc5c(N)ncnc54)[C@H](O)[C@H]3O)c2cc1C,inactive,inactive,–,–
CNCC(=O)OCc1cccnc1N(C)C(=O)OC(C)[n+]1cnn(C[C@](O)(c2cc(F)ccc2F)[C@@H](C)c2nc(-c3ccc(C#N)cc3)cs2)c1 (stereo not given in full),inactive,inactive,–,–
C#C[C@]1(O)CC[C@H]2[C@@H]3CCC4=CC(=O)CCC4[C@H]3CC[C@@]21CC (stereo not given in full),inactive,inactive,–,–
CN1CC(O)c2cc(N=NC(=N)N)c(O)cc21 (stereo not given),inactive,inactive,–,–
CN[C@@H]1[C@@H](O)[C@@H](O[C@@H]2[C@@H](O)[C@H](OC3O[C@H](CN)[C@@H](O)[C@H](O)[C@H]3O)[C@@H](N)C[C@H]2NC(=O)[C@@H](O)CN)OC[C@]1(C)O (stereo not given in full),inactive,inactive,–,–
Clc1ccc(CCCOCCCN2CCCCC2)cc1,inactive,inactive,–,–
CO[C@@H]1[C@@H](O[C@@H]2O[C@H](C)[C@@H](O[C@H]3C[C@@](C)(O)[C@H](O)[C@H](C)O3)[C@H](N(C)C)[C@H]2O)[C@@H](CC=O)C[C@@H](C)[C@@H](O[C@H]2CC[C@H](N(C)C)[C@@H](C)O2)/C=C/C=C/C[C@H](C)OC(=O)C[C@H]1O,inactive,inactive,–,–
C[N+]1(C)[C@@H]2CC(OC(=O)C(O)(c3cccs3)c3cccs3)C[C@H]1[C@H]1O[C@@H]12 (stereo not given in full),inactive,inactive,–,–
CC(C)C[C@H]1C(=O)O[C@H](Cc2ccc(N3CCOCC3)cc2)C(=O)N(C)[C@@H](CC(C)C)C(=O)O[C@H](C)C(=O)N(C)[C@@H](CC(C)C)C(=O)O[C@H](Cc2ccc(N3CCOCC3)cc2)C(=O)N(C)[C@@H](CC(C)C)C(=O)O[C@H](C)C(=O)N1C,inactive,inactive,–,–
CC1=CC(O)CC(C)(C)C1/C=C/C(C)=C/C=C/C(C)=C/C=C/C=C(C)/C=C/C=C(C)/C=C/C1=C(C)CC(O)CC1(C)C (stereo not given),inactive,12.6 µM (active),–,–
CC(C)=C/C(C)=N\Nc1nncc2ccccc12,inactive,inactive,–,–
